Marburg entry inh – blocks Marburg virus binding to or entry into cells | Potency, µM (titrated, usually from 37.8 µM), actives largely listed as inhibitors | hit rate 1.8% among 300,000 | Marburg virus pseudotyped entry inhibition, cell reporter; calls by dose curve; tested in HEK293 cells
LASV entry inh – inhibitors of Lassa virus binding or cell entry; AID 540256; hit rate 1.2% among 300,000; Lassa virus pseudotype entry inhibition, cell reporter; Potency, µM (doses to about 37.9 µM), most hits filed as inhibitors; calls by dose curve; tested in HEK293 cells; note: nearly all actives have a fitted effect of over 50% in size
Vaccinia Venus – inhibitors of vaccinia virus (Venus reporter); Vaccinia virus Venus reporter expression, fluorescence; Potency, µM (highest dose often 36.5 µM), hits mostly inhibitors; hit rate 0.46% among 330,000; calls by dose curve; tested in A549 cells; note: nearly all actives have a fitted effect of over 30% in size
FMDV antiviral – foot and mouth disease virus antiviral activity; FMDV antiviral cell-based qHTS; Potency, µM (series often up to 57.9 µM), actives largely listed as inhibitors; hit rate 1.2% among 410,000; calls by dose curve; tested in HEK293T cells; note: read-out not given here; nearly all actives have a fitted effect of over 45% in size
Vaccinia mCherry – inhibitors of vaccinia virus infection (mCherry reporter signal). Vaccinia virus mCherry reporter infection, fluorescence. Potency, µM (titrated, usually from 36.5 µM), hits mostly inhibitors. hit rate 0.63% among 310,000. AID 720579; calls by dose curve; tested in A549 cells; note: nearly all actives have a fitted effect of over 35% in size
Hits are given with their value; – = inactive; ? = inconclusive; · = not tested or not shown; ! = a repeat was not active. The list is not random: actives were taken first. Their share in the collection is about 3.2%.

SMILES	Marburg entry inh	LASV entry inh	Vaccinia Venus	FMDV antiviral	Vaccinia mCherry
CCCCN(CC)CCOc1cccc2ccccc12	·	·	?	40µM	?
Cc1ccc2nc(-c3ccccn3)c(Nc3ccccc3C)n2c1	–	?	?	?	6.3µM
CCN(CC)CCNC(=O)c1ccc(NC(=O)Cc2ccccc2F)cc1	?	–	–	–	–
CCOC(=O)c1c(C)nc2sc3c(=O)n(-c4ccc(OC)cc4)cnc3c2c1-c1ccc(OC)cc1	–	–	–	–	–
Cc1cc2cc(CN(Cc3ccc4c(c3)OCO4)Cc3nnnn3C3CCCC3)c(=O)[nH]c2cc1C	–	–	–	–	–
O=C(NCc1ccccc1)C(c1ccccc1)n1c(C2CC2)nc2ccccc21 (stereo not given)	·	·	–	–	–
COc1ccc(Cc2nnc(SCC(=O)c3ccc4c(c3)NC(=O)CO4)o2)cc1	–	–	–	–	–
COc1ccccc1NC(=O)Cn1c(C)cc(C)c(C#N)c1=O	·	–	–	–	–
Cc1ccc(C(=O)NC2CCCCC2)cc1-c1ccc(C(=O)NCC2CC2)cc1	·	1.41µM	·	·	·
NS(=O)(=O)c1ccc(NC(=S)Nc2ccc(S(=O)(=O)N3CCCC3)cc2)cc1	–	–	–	–	–
Cc1nc2c(-c3ccc(F)cc3)cnn2c(N)c1-c1ccccc1	·	·	·	16µM	·
CS(=O)(=O)c1sc(C#N)c2c1C(=O)CC(c1ccccc1)C2 (stereo not given)	·	·	·	11.2µM	·
COC(=O)C1=C(C)N(Cc2ccccc2)C(=NCCc2ccccn2)NC1c1cccc(F)c1 (stereo not given)	–	·	·	·	·
O=c1[nH]c(O)c(/C=C2/C=CC(c3cc(Cl)ccc3Cl)=N2)c(=O)[nH]1	?	13µM	–	?	–
O=C1C(Cl)=C(Nc2ccccc2)C(=O)c2ccccc21	?	?	–	39.8µM	–
N/C(CCN1CCCCC1)=N\O	–	·	·	·	·
O=C(OCc1ccccc1)c1ccc(NCc2cc(O)ccc2O)cc1	?	2.51µM	?	10µM	10µM
Oc1ccc2ccccc2c1N=Nc1ccc(F)cc1	–	–	–	–	–
COc1ccc2sc(N(CCCN(C)C)C(=O)c3ccc(S(=O)(=O)N4CCc5ccccc5C4)cc3)nc2c1	?	3.55µM	11.2µM	25.1µM	?
CCN(CC)CCCNC1=C(Cl)C(=O)c2ccccc2C1=O	?	?	?	28.2µM	?
COc1cc(=O)n2c(c1C(=O)NC(C)c1ccco1)CCN(Cc1cc3ccccc3o1)CC2 (stereo not given)	·	·	–	–	–
CCOC(=O)C1=C(C)OC(N)=C(C#N)C1c1cccs1 (stereo not given)	–	–	–	–	–
Nc1cccc2c1C(=O)N(C(=O)/C=C/c1ccc(F)cc1)C2=O	3.16µM	11.2µM	?	39.8µM	?
CC(C)CNC(=O)c1cn(C2CCN(Cc3nc4ccccc4s3)CC2)nn1	·	·	–	–	–
CCN(CCCl)c1cc(CN(C)C)cc(NC(=O)c2ccc(C(=O)Nc3cc(CN(C)C)cc(N(CC)CCCl)c3)cc2)c1	?	?	2.8µM	?	1.3µM
SMILES	Marburg entry inh	LASV entry inh	Vaccinia Venus	FMDV antiviral	Vaccinia mCherry
Cn1cc(Cl)c(C(=O)Nc2nc3ccccc3s2)n1	8.2µM	?	–	·	–
CC(C)CC(=O)N(Cc1ccccc1)S(=O)(=O)c1ccc2c(c1)oc(=O)n2C	–	–	–	–	–
CC1(C(=O)N/N=C/c2ccc([N+](=O)[O-])o2)CC1(Br)Br (stereo not given)	?	12.6µM	6.31µM	–	?
CC1CCc2[nH]c3ccc(C(=O)N(C)CC(=O)Nc4ccccc4Br)cc3c2C1 (stereo not given)	?	?	–	?	?
COC(=O)[C@@H]1CCCN1C(=O)c1c(OC)cc(=O)n2c1CCN(Cc1cc(OC)ccc1F)CC2	·	·	–	–	–
Cc1ccccc1Cn1cccc(C(=O)Nc2nc3ccccc3s2)c1=O	·	?	–	22.4µM	–
COc1ccc(COC(=O)N/N=C2\C[C@@H](O)[C@@H](O)[C@@H]3[C@@H]4C(=O)N(c5cccc(Oc6ccccc6)c5)C(=O)[C@@H]4CC[C@@H]23)cc1	–	·	·	·	·
O=c1[nH]c2ccccc2n1C1CCN(C(CCc2ccccc2)c2nnnn2Cc2ccccc2)CC1 (stereo not given)	·	·	11µM	35µM	?
COc1cccc(CO[C@H]2C=C[C@@H](c3ccccc3)O[C@H]2CO)c1	–	·	·	·	·
O=C(Nc1ccc(Cl)cc1)c1cc2c(cc1O)[nH]c1ccccc12	7.9µM	?	?	?	?
NC(=S)N/N=C/c1ccc(-c2cc(Cl)cc(Cl)c2)o1	–	–	?	–	·
Cc1ccc(CSc2ncc(Cl)c(C(=O)NCc3ccccc3)n2)cc1	–	–	–	–	–
Cc1ccc(-n2c(-c3ccco3)nc3c(cnn3-c3ccc(C)cc3)c2=O)cc1	?	?	–	28µM!	–

Source: PubChem BioAssay (National Center for Advancing Translational Sciences (NCATS))
